Source: PubChem (National Center for Advancing Translational Sciences (NCATS))
Menin MLL FP TR = menin-MLL binding inhibition, Texas Red mutant peptide. O00255. Menin + Texas Red MLL mutant peptide, fluorescence polarization. Potency, µM (series often up to 61.6 µM), actives largely listed as inhibitors. actives 0.23% (n = 270,000); active = well fitted inhibition curve with a large enough effect in the polarisation, with a control signal flat, not every such curve was filed as active; inconclusive = small, poorly fitted or top-dose-only effect, or effect the other way, or a change in a side signal; inactive = no such curve, though single readings can be large or run the other way; the % refers to the polarisation
GLS inh = inhibitors of human glutaminase (GLS); O94925; GLS enzymatic activity, qHTS titration; Potency, µM (titrated, usually from 45.5 µM), actives largely listed as inhibitors; actives 0.21% (n = 410,000); AID 624170
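Compounds were pin-transferred onto hKGA, after which L-glutamine (1 mM solution) and a detection mix of glutamate oxidase, HRP and Amplex Red were added. Initial and 30 min RT fluorescence reads were collected.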
Six1-Eya2 blk = blocks human Six1 binding to Eya2 | Q15475+O00167 | AlphaScreen GST-Six1/His-Eya2 binding, biochemical; stronger effect = lower value | activity change, % (test concentration not listed) | actives 0.56% (n = 360,000) | AID 651725; in the data active = activity change below about -65%; inconclusive = mostly about -30% to -63%
Target sequence (O00167 whole entry, looked up): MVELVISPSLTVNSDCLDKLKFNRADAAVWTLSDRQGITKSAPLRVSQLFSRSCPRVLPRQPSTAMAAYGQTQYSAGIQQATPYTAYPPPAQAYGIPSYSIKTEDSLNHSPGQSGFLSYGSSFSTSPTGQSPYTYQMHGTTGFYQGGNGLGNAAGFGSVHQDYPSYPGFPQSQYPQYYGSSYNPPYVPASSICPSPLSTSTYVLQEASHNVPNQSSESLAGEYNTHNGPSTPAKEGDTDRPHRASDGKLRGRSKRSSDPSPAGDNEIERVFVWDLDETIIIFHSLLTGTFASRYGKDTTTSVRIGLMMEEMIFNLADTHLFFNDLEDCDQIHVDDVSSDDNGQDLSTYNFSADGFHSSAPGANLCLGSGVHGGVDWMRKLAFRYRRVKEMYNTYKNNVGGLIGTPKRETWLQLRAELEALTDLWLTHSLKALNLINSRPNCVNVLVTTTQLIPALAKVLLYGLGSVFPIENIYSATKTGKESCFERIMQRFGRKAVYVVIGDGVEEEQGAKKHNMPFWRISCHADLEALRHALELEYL
Target sequence (Q15475 whole entry, looked up): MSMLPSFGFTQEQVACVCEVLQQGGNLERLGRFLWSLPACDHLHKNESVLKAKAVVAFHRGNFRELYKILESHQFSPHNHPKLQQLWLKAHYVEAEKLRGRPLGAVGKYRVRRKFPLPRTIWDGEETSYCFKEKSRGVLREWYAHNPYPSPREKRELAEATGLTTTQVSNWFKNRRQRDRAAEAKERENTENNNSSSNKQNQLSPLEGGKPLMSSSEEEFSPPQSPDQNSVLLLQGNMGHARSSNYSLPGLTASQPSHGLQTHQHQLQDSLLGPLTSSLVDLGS
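Six1/Eya2 binding was read as AlphaScreen signal after compounds were pinned into GST-Six1 plus His-tagged Eya2 (5X stock 250/500 nM) in pH 8.0 Tris/NaCl/TCEP buffer, beads added, then incubated 1 h, 37 C, dark.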
MLL CXXC-DNA inh = MLL CXXC-DNA interaction inhibition | MLL-CXXC / FITC-HOXA9 DNA fluorescence polarization | actives 0.037% (n = 290,000) | Q03164 | Potency, µM (titrated, usually from 115 µM), usual class: inhibitors; active = well fitted inhibition curve with a large enough effect in the polarisation, with a control signal flat, not every such curve was filed as active; inconclusive = small, poorly fitted or top-dose-only effect, or effect the other way, or a change in a side signal; inactive = no such curve, though single readings can be large or run the other way; the % refers to the polarisation
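Purified MLL-CXXC (added from a 7 uM solution) was preincubated 5 min at ambient with pinned compounds in 50 mM Tris-HCl pH 7.5, 50 mM NaCl, 1 mM DTT, 0.05% BSA. Fluorescein-labeled HOX-A9 DNA (50 nM solution) followed, 30 min, then polarization read.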
Menin MLL FP FL = menin-MLL binding inhibition, fluorescein peptide | Fluorescence polarization, fluorescein-MLL peptide displacement from menin | FP activity change, % at 61.4 µM | 290,000 tested, under 10 active | AID 1766; active = well fitted curve in the direction sought with a large enough effect in the polarisation, not every such curve was filed as active; inconclusive = small, poorly fitted or top-dose-only effect, or effect the other way, or a change in a side signal; inactive = no such curve, though single readings can be large or run the other way; the % refers to the polarisation
CtBP-E1A blk = CtBP/E1A binding inhibition; AlphaScreen GST-E1A/His-CtBP binding, 1536-well; stronger effect = lower value; activity change, % (concentration not given with the values); actives 0.49% (n = 340,000); AID 651724; in the data active = activity change below about -65%; inconclusive = mostly about -30% to -63%
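AlphaScreen with 125 nM GST-E1A and 125 nM His-CtBP (5X stocks) in Tris pH 8.0, 300 mM NaCl, BSA, Tween 20, TCEP. Compounds preincubated 2 h at 37 deg C, then glutathione donor/nickel acceptor beads added for 1 h at 37 deg C in dark.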
MLL CXXC Fl = MLL CXXC-DNA interaction inhibition, fluorescein FP; MLL CXXC-DNA binding, fluorescein FP; shares compounds with MLL CXXC-DNA inh; Potency, µM (doses to about 345 µM), usual class: inhibitors; AID 624160; actives 70% (n = 200); note: nearly all actives have a fitted effect of over 80% in size
MLL CXXC FP-TR = disrupts human MLL CXXC domain binding to DNA, Texas Red. Potency, µM (titrated, usually from 345 µM), most hits filed as inhibitors. actives 40% (n = 200). shares compounds with MLL CXXC-DNA inh. MLL CXXC-DNA binding, Texas Red fluorescence polarization. AID 624161; note: nearly all actives have a fitted effect of over 75% in size
MLL CXXC HTRF = disrupts human MLL CXXC domain binding to DNA by HTRF | shares compounds with MLL CXXC-DNA inh | actives 30% (n = 210) | AID 624162 | MLL CXXC-DNA binding, HTRF, biochemical | Potency, µM (top dose mostly 172 µM), actives largely listed as inhibitors; note: nearly all actives have a fitted effect of over 80% in size
Of the large screens only hits and unclear results are named; the others gave an inactive call (follow-up assays come after a bar, where shown). This is a sample that favours compounds with a hit; in the whole collection about 0.83% have one here. Unless noted, calls come from the whole dose curve; as a rule, active = well fitted curve in the direction sought with a large enough effect; inconclusive = small, poorly fitted or top-dose-only effect, or another doubt; inactive = no such curve, though single readings can be large; an effect the other way counts as inactive or inconclusive.

CC12C=CC(=O)C=C1CCC1C2=CCC2(C)C1CC[C@@H]2C(=O)CN1CCN(c2cc(N3CCCC3)nc(N3CCCC3)n2)CC1 (some centres undefined)	Menin MLL FP TR inconclusive (no result: GLS inh, Six1-Eya2 blk, MLL CXXC-DNA inh, CtBP-E1A blk)
Cc1ccc2c(c1)Cc1c(C(=O)NN3CCCCC3)nn(-c3ccc(Cl)cc3Cl)c1-2	none (no result: GLS inh, Six1-Eya2 blk, MLL CXXC-DNA inh, CtBP-E1A blk)
CC(CO)NC(=O)C1C=C2c3cccc4[nH]cc(c34)CC2N(C)C1 (centres undefined)	MLL CXXC-DNA inh 32µM, Menin MLL FP FL inconclusive (no result: Six1-Eya2 blk, CtBP-E1A blk) | MLL CXXC Fl 142µM | MLL CXXC FP-TR inconclusive | MLL CXXC HTRF inactive
CO/C1=C\C(C)=C\[C@@H](C)[C@@H](O)[C@@H](C)C/C(C)=C/C=C/[C@H](OC)[C@@H]([C@@H](C)[C@@H](O)[C@H](C)[C@@]2(O)C[C@@H](O)[C@H](C)C(C(C)C)O2)OC1=O (some centres undefined)	none (no result: GLS inh, Six1-Eya2 blk, MLL CXXC-DNA inh, CtBP-E1A blk)
O=P(O)(O)CCCl	none (no result: GLS inh, Six1-Eya2 blk, MLL CXXC-DNA inh, CtBP-E1A blk)
CN(C)c1ccc(C=C2C(=O)NC(=O)NC2=O)cc1[N+](=O)[O-]	GLS inh inconclusive (no result: CtBP-E1A blk)
O=P(O)(O)C(Cl)(Cl)P(=O)(O)O	MLL CXXC-DNA inh 35µM (no result: Six1-Eya2 blk, CtBP-E1A blk) | MLL CXXC Fl inconclusive | MLL CXXC FP-TR inconclusive | MLL CXXC HTRF 24µM
COc1cc(C=C2C(=O)NC(=O)NC2=O)ccc1O	MLL CXXC-DNA inh inconclusive, Menin MLL FP FL inconclusive (no result: CtBP-E1A blk) | MLL CXXC Fl 56µM | MLL CXXC FP-TR 159µM | MLL CXXC HTRF 122µM
COc1ccc(N=Cc2c(O)n(Cc3ccccc3)c(=S)[nH]c2=O)c(OC)c1	MLL CXXC-DNA inh 32µM, Menin MLL FP FL inconclusive (no result: Menin MLL FP TR) | MLL CXXC Fl 159µM | MLL CXXC FP-TR inactive | MLL CXXC HTRF inactive
CCc1ccccc1NC(=O)NNS(=O)(=O)c1cc(C)ccc1C	MLL CXXC-DNA inh 14µM | MLL CXXC Fl inconclusive | MLL CXXC FP-TR inactive | MLL CXXC HTRF inactive
CCOc1cc(C=C2C(=O)NC(=O)NC2=O)cc([N+](=O)[O-])c1O	Menin MLL FP TR inconclusive, MLL CXXC-DNA inh 32µM (no result: GLS inh, Six1-Eya2 blk, CtBP-E1A blk) | MLL CXXC Fl 20µM | MLL CXXC FP-TR 89µM | MLL CXXC HTRF 19µM
CC1CC2CCC(O2)C(C)C(=O)OC(C)CC2CCC(O2)C(C)C(=O)OC(C)CC2CCC(O2)C(C)C(=O)OC(C)CC2CCC(O2)C(C)C(=O)O1 (centres undefined)	Menin MLL FP TR inconclusive (no result: GLS inh, Six1-Eya2 blk, MLL CXXC-DNA inh, CtBP-E1A blk)
O=c1[nH]c(O)c(/C=C2\C=NN=C2c2ccccc2)c(=O)[nH]1	MLL CXXC-DNA inh inconclusive | MLL CXXC Fl inactive | MLL CXXC FP-TR 126µM | MLL CXXC HTRF 49µM
COc1cccc(C(=O)CCN[C@@H](C)[C@H](O)c2ccccc2)c1	none (no result: Menin MLL FP TR, Six1-Eya2 blk, MLL CXXC-DNA inh, Menin MLL FP FL, CtBP-E1A blk)
O=C(O)Cn1cc(/C=C2\C(=O)NC(=O)N(Cc3ccco3)C2=O)c2ccccc21	Menin MLL FP TR inconclusive, GLS inh inconclusive, Six1-Eya2 blk inconclusive, MLL CXXC-DNA inh inconclusive, Menin MLL FP FL inconclusive | MLL CXXC Fl 7.1µM | MLL CXXC FP-TR inactive | MLL CXXC HTRF 49µM
COc1ccc(OCCOc2cccc(C=C3C(=O)NC(=O)NC3=O)c2)cc1	MLL CXXC-DNA inh inconclusive (no result: GLS inh, Six1-Eya2 blk, CtBP-E1A blk) | MLL CXXC Fl 45µM | MLL CXXC FP-TR inconclusive | MLL CXXC HTRF 39µM
COc1ccc(C=C2C(=O)NC(=S)NC2=O)cc1	none (no result: Menin MLL FP TR, MLL CXXC-DNA inh, Menin MLL FP FL)
CCN1C(=O)NC(=O)/C(=C\c2cn(CC(=O)O)c3ccccc23)C1=O	MLL CXXC-DNA inh inconclusive (no result: GLS inh, Six1-Eya2 blk, CtBP-E1A blk)
Cc1ccc(N2C(=O)NC(=O)/C(=C\c3cn(CC(=O)O)c4ccccc34)C2=O)cc1	MLL CXXC-DNA inh inconclusive | MLL CXXC Fl 14µM | MLL CXXC FP-TR 71µM | MLL CXXC HTRF inactive
CC1=NN(c2ccccc2)C(=O)/C1=C/c1c(O)[nH]c(=O)[nH]c1=O	GLS inh inconclusive
